The record followed here is PubChem BioAssay (EPA / NIEHS).

SMILES strings stand for the structures. The source made the active and inactive calls. Rule for the calls: active = hit-call score of the fitted dose curve at least 0.9, where 1 is the maximum; inactive = score below 0.9.

A short description of the test: APR_HepG2_MitoMembPot_72hr: Apredica 72-hour HepG2 Assay for Mitochondrial Membrane Potential (AID 2282917). The note with it: imaging, actives raise or lower the signal. The procedure:
APR_HepG2_72hr is a cell-based, multiplexed-readout assay that uses HepG2, a human liver cell line, with measurements taken at 72 hours after chemical dosing in a 384-well plate.APR_HepG2_MitoMembPot_72hr is one of 10 assay component(s) measured or calculated from the APR_HepG2_72hr assay. It is designed to make measurements of dye binding, a form of membrane potential reporter, as detected with fluorescence intensity signals by HCS Fluorescent Imaging technology.Data from the assay component APR_HepG2_MitoMembPot_72hr was analyzed into 1 assay endpoint. This assay endpoint, APR_HepG2_MitoMembPot_72hr, was analyzed with bidirectional fitting relative to DMSO as the negative control and baseline of activity. Using a type of membrane potential reporter, gain or loss-of-signal activity can be used to understand changes in the signaling. Furthermore, this assay endpoint can be referred to as a primary readout, because this assay has produced multiple assay endpoints where this one serves a signaling function. To generalize the intended target to other relatable targets, this assay endpoint is annotated to the cell morphology intended target family, where the subfamily is organelle conformation.
Cells were treated with dimethyl sulfoxide (DMSO) as a solvent control at a final concentration of 0.5% v/v or with compounds in DMSO with a resulting final DMSO concentration of 0.5% v/v. Compound treatment was done at concentrations of 0.39, 0.78, 1.56, 3.12, 6.24, 12.5, 25, 50, 100, and 200 uM in duplicate on each plate. Cells were treated with compounds for 1, 24, or 72 hr. Carbonyl […] m-chloro-phenylhydrazone (CCCP) and taxol were used as positive controls for mitochondrial function and cytoskeletal stability, respectively; DMSO served as the negative control for this experiment. Cells were fixed by the direct addition of 50 uL formaldehyde in Hank's Balanced Salt Solution (HBSS) to a final concentration of 3.7%. After incubation in the fixation medium for 30 min at room temperature (293-298 K), cells were rinsed twice with HBSS and treated with cell permeabilization buffer (16 uL of 0.5% Triton X-100) for 10 min at room temperature (293-298 K) before labeling. For mitochondrial membrane potential and mitochondrial measurements, pre-fixed cells were incubated with 50 uL of MitoTracker Red CMXRos (Invitrogen) at a concentration of 250 nM for 30 min before fixation. In the remaining cases, post-fixed cells were labeled by incubation with a multiplexed mixture of primary antibodies in HBSS for 60 min at room temperature (293-298 K) to detect immunoreactivity of c-Jun (1:500), phospho-histone H3 (1:100), phospho-histone H2A.x (1:200), p53 (1:400), alpha-tubulin (1:200) and Hoechst 33342 (2 ug/mL). Cells were labeled for multiplexed imaging on two separate plates: a) Hoechst 33342, MitoTracker Red, phospho-histone H3, and alpha-tubulin, and b) Hoechst 33342, phospho-histone H2A.x, and c-Jun. A final rinse with HBSS (50 uL) was performed before analysis. The primary and secondary antibodies for the proteins were phospho-histone H3 (rabbit anti-phospho-histone H3 and FITC-donkey anti-rabbit IgG), phospho-histone H2A.x (mouse anti-phospho-histone H2A.x and FITC-donkey anti-mouse IgG), c-Jun (rabbit anti-phospho-c-Jun and Cy3-donkey anti-rabbit IgG), p53 (sheep anti-p53 and Cy5-donkey anti-sheep IgG), alpha-tubulin (mouse anti-alpha-tubulin and Cy5-donkey anti-mouse IgG). These antibodies are available as the CellCiphr HepG2 assay kit (Millipore).Digital images of each well were captured using a Cellomics ArrayScan VTI (Thermo Scientific Cellomics) (0.8 NA objective, 0.63x optical coupler, and XF-93 filter set) at 20x magnification. The images were acquired using the autofocus feature of the ArrayScan instrument, which entails the following steps. First, the camera focuses on channel 1 (Hoechst 33342), where nuclei are identified. Second, a Z offset of 1 um is used for capturing mitochondria (MitoTracker Red). […]
For `Cn1c(=O)c2c(ncn2C)n(C)c1=O`, the outcome was inactive.

In general, AC50 refers to the concentration giving half of the maximal activity seen. For `C[C@](N)(Cc1ccc(O)c(O)c1)C(=O)O`, the concentration at half-maximal activity (AC50) was 58.4 µM (active).

In the case of `CCOCCOCCOCCO`, the outcome was inactive.

Take `CC(=O)c1ccc2c(c1)[C@H](NC(=O)c1ccc(F)cc1)[C@@H](O)C(C)(C)O2`: the outcome was inactive.

Turning to `COCCOCCOCCOC`, the call was inactive.

As for `O=C(O)CC(O)C(=O)O` (stereo not given), the call was inactive.

As to `CC(C)CC(C)(O)C#CC(C)(O)CC(C)C` (stereo not given), the compound was called inactive.

As to `CNS(=O)(=O)c1cc(C(=O)N2CCC(CCN3C4CCC3CC(n3c(C)nc5ccccc53)C4)(c3cccc(F)c3)CC2)c(Cl)cc1F` (stereo not given), the call was inactive.

With `CCCCC(CC)COC(=O)CCCCCCCCC(=O)OCC(CC)CCCC` (stereo not given), the AC50 is 83.4 µM (active).

In the case of `COc1cccc(-c2ccc(/C=C\CN3CCCCCC3)cc2Cl)c1`, the compound was called inactive.

In the case of `CCc1cc(SCc2sc(-c3ccc(C(F)(F)F)cc3)nc2CN2CCN(c3ccc(OC)cc3)CC2)ccc1OCC(=O)O`, the AC50 is 116 µM (active).

Consider `Cn1cnc([N+](=O)[O-])c1Sc1ncnc2nc[nH]c12`, for which the compound was called inactive.

Turning to `CN(C)c1ccc(N=NS(=O)(=O)O)cc1`, the compound was classed as inactive.

As to `O=C(O)CCN(C1(C(=O)NO)CCCC1)S(=O)(=O)c1ccc(Oc2ccc(F)cc2)cc1`, the compound was called inactive.

In the case of `Cc1ccc(C)c(O)c1`, the call was inactive.

As for `CCn1nc(Cc2ccccc2)cc1C1CCN(C[C@H]2C[C@H](N(C)[C@@H](C(=O)O)C(C)C)C[C@@H]2c2cccc(F)c2)CC1`, the compound was classed as inactive.

Regarding `CC[C@H]1CC[C@H](NCc2cc3c(cc2OC)[C@H]2C[C@H]2C(=O)N3C)[C@H](c2ccccc2)N1`, the result was inactive.

As to `Nc1nc2ncc(CNc3ccc(C(=O)N[C@@H](CCC(=O)O)C(=O)O)cc3)nc2c(=O)[nH]1`, the outcome was inactive.

Take `COCCOc1cc2cc(C(=O)NC3CCN(C(C)C)CC3)n(CC(=O)Nc3ccc(Cl)cn3)c2cn1`: the outcome was inactive.

With `Nc1cccc(N)c1`, the result was inactive.

In the case of `CCCCCCCCO`, the compound was classed as inactive.

As to `CN(C)c1ccc(Cc2ccc(N(C)C)cc2)cc1`, the compound was called inactive.

In the case of `O=C1CCCCCN1`, the outcome was inactive.

As for `Cc1ccc(S(=O)(=O)O)cc1C`, the compound was called inactive.

As to `CCN(C(=O)c1cc(C)cc(OC[C@H](C)Nc2ccncc2)c1)C(C)C`, the outcome was inactive.

For `CC1=CC(=O)CC(C)(C)C1`, the call was inactive.

For the compound `COC(=O)c1ccccc1O`, the call was inactive.

In the case of `CC(C)(O)c1coc(S(=O)(=O)NC(=O)Nc2c3c(cc4c2CCC4)CCC3)c1`, the result was inactive.

As for `CCCC(=O)OCC`, the outcome was inactive.

On to `Clc1nc(Cl)c(Cl)c(Cl)c1Cl`, for which the result was inactive.

Consider `CCC(C)(C)C(=O)O[C@H]1C[C@@H](C)C=C2C=C[C@H](C)[C@H](CC[C@@H]3C[C@@H](O)CC(=O)O3)[C@H]21`, for which the result was inactive.

`O=C(OC[C@H]1O[C@@H](OC(=O)c2cc(O)c(O)c(OC(=O)c3cc(O)c(O)c(O)c3)c2)[C@H](OC(=O)c2cc(O)c(O)c(OC(=O)c3cc(O)c(O)c(O)c3)c2)[C@@H](OC(=O)c2cc(O)c(O)c(OC(=O)c3cc(O)c(O)c(O)c3)c2)[C@@H]1OC(=O)c1cc(O)c(O)c(OC(=O)c2cc(O)c(O)c(O)c2)c1)c1cc(O)c(O)c(OC(=O)c2cc(O)c(O)c(O)c2)c1`: the AC50 is 15.1 µM (active).

For the compound `CCCCCCCCCCCCCCCO`, the compound was called inactive.

Consider `Nc1ccc(Nc2ccccc2)cc1`, for which the compound was called inactive.

Regarding `CC[C@H](C)C(=O)O[C@H]1C[C@@H](C)C=C2C=C[C@H](C)[C@H](CC[C@@H]3C[C@@H](O)CC(=O)O3)[C@H]21`, the outcome was inactive.

As for `CC(C)=CCCC(C)=CC=O`, the call was inactive.

`CC(C)CCCCCCCOC(=O)CCCCC(=O)OCCCCCCCC(C)C`: the compound was called inactive.

Turning to `COC(=O)c1c(Cl)c(Cl)c(C(=O)OC)c(Cl)c1Cl`, the result was inactive.

`CCOC(=O)CC(CC(=O)OCC)(OC(C)=O)C(=O)OCC`: the outcome was inactive.

As for `CCCN(C1CCN(C(=O)C2CCNCC2)CC1)[C@@H]1CCc2ccc(OC)cc2C1`, the outcome was inactive.
